According to the supplement of paper PMC11417369:
Over roughly 25,000 sequences, “ln(normalized median fluorescence intensity)” has its median near 9.3; the highest 2% begin near 10. Many of the other results were omitted from the sample, so the highest values are more common in it than they were.

test system: PF3D7_0420300 AP2 domain 1 (GST-tagged); assay: gcPBM binding intensity (ln(normalized median fluorescence intensity)); higher = stronger DNA binding
Method in brief: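 GST-tagged P. falciparum DNA-binding domains produced in E. coli were incubated for 1 h on an Agilent 4 × 180k array of primer-extended double-stranded 36-bp intergenic genomic probes with negative controls. Binding intensity is the highest Masliner-normalised natural-log median intensity across replicate spots of either probe orientation, with bound protein detected by Alexa488 anti-GST antibody at 488 nm.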

Row | Sequence | gcPBM binding intensity (ln)
1 | AGAAAAAAAAAACACACACACACACCCTCAATATAA [CACACA_site39] | 10.1
2 | TAGTGATATAATTATGTGCACTTAATACAGGTCGAT | 9.42
3 | ATATCGGGTGCATTAACACACATTTATTTGAATAAA [CACACA_site2350] | 9.24
4 | CAAATATATATTTTCTGTACAAATACAATTAATACT [XGTACX_site2694] | 9.13
5 | TATAGATACATATACACACACACACCCACATATATA [CACACA_site3436] | 10.2
6 | AATGCTATCATTAATGCACACATTTAAAATTAATAT [CACACA_site3548] | 9.22
7 | AAAAAAAACATACATACACACACATAAATATATATA [CACACA_site8864] | 10.3
8 | TAATTTCTTATGTATTGTACAAATAATGTATGATAT [XGTACX_site270] | 9.2
9 | TATGCAAGGAACCACACACACACACCGAAATGTATA [CACACA_site4573] | 10.1
10 | ATATATGGGGCGCAGGAAAAGAGTTTTGGAAATAAA [CACACA_negctrl_site1265] | 9.2
11 | TATGTTAAAAAAAAAAAAAAGAAAAAAATAAAAGGA [CACACA_negctrl_site119] | 9.44
12 | TATGTGAATATAATCACACACAATACGGAAAGAGAC [CACACA_site7311] | 10.2
13 | TATTTTATTTCAAATCTTAATAATTGTAATTCTTCA [XGTACX_negctrl_site442] | 8.91
14 | AAAAATAGACAAAAGAGTACAAGAAAAAAAGGGTTC [XGTACX_site7843] | 9.86
15 | CCAAACAAAAAAAAAAGTACATAAAACACCTATTTG [XGTACX_site5645] | 9.46
16 | AGCAAATCAGATAGTAGTACATTTAAATTAGACTTT [XGTACX_site4172] | 9.19
17 | AACACCCATGGACACACACACATATATATATATATA [CACACA_site5809] | 9.92
18 | GATATATAAATAAATACACACATAAAATAGAAATAT [CACACA_site6881] | 9.93
19 | ATATTAAAAATATATACACACATATATATAAATATA [CACACA_site2257] | 9.37

Row | Sequence | gcPBM binding intensity (ln)
20 | ATTTCTCTATCGTAATGTACAAAAAAAAGGAAAAAA [XGTACX_site1323] | 9
21 | TAAATATATAAATACACACACACCAAAGCAATAGAT [CACACA_site5605] | 10.2
22 | GACATAAAATTCAAAGTGCATAAATAAAATAAACCC | 9.49
23 | AAAAGATGCGCATACACACAGATGAATAACAAAAAA [CACACA_site6865] | 9.74
24 | AAATTTGGCAAACACACACACACACCCACACCCACA [CACACA_site8095] | 10.2
25 | TCATAGTAGAAACACACACACACACCCATATATATA [CACACA_site1737] | 10.2
26 | TATCCATATTTGTTCACACACACACCCATTTATATA [CACACA_site3571] | 10.2
27 | TAAATAATGTAAAAAACATCATCAAAATGTTAATTA [CACACA_negctrl_site1768] | 9.09
28 | AAAAAAAAAAAAAACACACACACACGCAAATACATA [CACACA_site6474] | 10.2
29 | AATACATACATACATACATGCATATATATATATATA [TGCATGCA_site462] | 9.42
30 | ATTGCATATAATGGCACACATAAATCCATAATATAT [CACACA_site297] | 9.29
31 | AAAAAAAACAAACACACACACAAATATTTATATATT [CACACA_site436] | 10.1
32 | ATATATATATATATATATATAATAAAAGATCATTTA [XGTACX_negctrl_site371] | 9.09
33 | ATTCATTCATATGTTACACACACACGCCCACATAAA [CACACA_site7513] | 10.3
34 | TAAAATATAATAAAATGTACACGCATGCAATAGAAT [XGTACX_site7434] | 9.65
35 | AAAAATAAATAAGACACACACAAAAAAAAAAAAAAA [CACACA_site1432] | 9.54
36 | ACCACCATATAACATACATGCATCTTTTTTCCCTTC [TGCATGCA_site583] | 9.79
37 | AGAAAGAAAGAATACACACACACATATATATATATC [CACACA_site3744] | 10.4
38 | CACACTAAAAGACACACACACACACGCATATAAATA [CACACA_site7874] | 10.2

Row | Sequence | gcPBM binding intensity (ln)
39 | CACACGCACAGACACACACACACATATAAATATGTA [CACACA_site6300] | 10.1
40 | AGATAAAATATATACACACACATAAATACGTACAAA [CACACA_site1086] | 10.1
41 | CATATCATTGATTATAGTACACATACCATTTTTTAT [XGTACX_site6572] | 9.45
42 | CATATAAATAAATACACACACACACGCCTTATAATT [CACACA_site7830] | 10.2
43 | AAAATTCTTCGGGGGAGTACAAGGATATTCTACGTT [XGTACX_site3974] | 9.53
44 | ATTTATACATATAAACGTACATACATATATAATATT [XGTACX_site2969] | 9.3
45 | AACACGCGCAGACACACACACACACCCACATATATA [CACACA_site2205] | 10.2
46 | ATTACATTAATAAGAGTGCATTATATAAGTTTTATG | 9.2
47 | TATATAAAGAAACACACACACACCTTATAATTATTA [CACACA_site4062] | 10
48 | AAAAGGAACAGACACACACACATATATAAATATGTA [CACACA_site7656] | 9.97
49 | AAAAAAAAAAATATCACACACACATAAATATAAACC [CACACA_site2278] | 10.2
50 | AAGAAATATTTATACACACACACAAACATATAAATA [CACACA_site6981] | 10.2
51 | AAGGCAAACAAACACACACACATATATACCTATATA [CACACA_site5203] | 10
52 | AAAAAAAAAATATACACACACACATACCCATAAATA [CACACA_site5981] | 9.99
53 | AGAAATATCTAATTGTGTACTCAAGAAAAAGTTACG [XGTACX_site372] | 9.29
54 | ATAATATAACACAAATGTACAAAAAATAAATAAATA [XGTACX_site385] | 9.51
55 | AAAAAAAAAAAATATATATATATATATATATATATA [CACACA_negctrl_site1606] | 9.3
56 | ATAAATTCATTATATTGTACAAACAAATGAAAAAAA [XGTACX_site8304] | 9.09
57 | GTTCATAAATTAAACACACACACACGGCTGGATACC [CACACA_site7545] | 10.1
